TDP1 cell noCPT = qHTS for Inhibitors of human tyrosyl-DNA phosphodiesterase 1 (TDP1): qHTS in cells in absence of CPT | Potency, µM (top dose mostly 46.2 µM), for the others: at the top dose activity change, negative = growth inhibition, usual class: inhibitors | DT40 Tdp1-/- hTDP1 cells, no CPT, ATP luminescence, 48 h | 420,000 tested, 15% active; also: potency is read from the fitted curve at half-maximal effect; nearly all actives have a fitted effect of over 55% in size
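Cells were dispensed at 400 per well, compounds added by pin tool, plates incubated ≥48 hr at 37 °C, then CellTiter-Glo added for 30 min at room temperature before luminescence reading. Line: DT40 Tdp1-/- complemented with hTDP1; camptothecin omitted.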
HT1080-NT tox = kills 2HG-producing HT-1080-NT fibrosarcoma cells | HT-1080-NT fibrosarcoma viability, CellTiter-Glo ATP luminescence, 48 h | AID 686970 | 360,000 tested, 1.6% active | Potency, µM (highest dose often 46.1 µM), inactives show at the highest dose activity, negative = less viability, actives largely listed as cytotoxic;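 also: NT is the 2HG producing partner of a matched IDH1 knockdown line; potency is read from the fitted curve at half-maximal effect; 0% = DMSO-treated cells and -100% = media-only wells without cells; nearly all actives have a fitted effect of over 55% in size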
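Fibrosarcoma NT cells, 750 per well in 5% FBS RPMI, were exposed to compound for 48 hours. Viability: CellTiter-Glo luminescence.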
HT1080 IDH1KD tx = kills HT-1080 cells with IDH1 knockdown. HT-1080 IDH1 knockdown viability, ATP luminescence, 48 h. Potency, µM (series often up to 46.1 µM), without a hit: at the highest dose activity, negative = toxicity, actives largely listed as cytotoxic. 360,000 tested, 2% active;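 also: potency is read from the fitted curve at half-maximal effect; 0% = DMSO wells and -100% = cell-free medium wells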
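IDH1KD HT-1080 cells, 750/well, RPMI + 5% FBS; compound pinned after 2 h settling; 48 h, 37 °C; CellTiter-Glo luminescence; % activity normalised to DMSO and no-cell wells; curves fitted, classed by r2 and efficacy.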
12-LOX inh = blocks human arachidonate 12S-lipoxygenase. 580,000 tested, 1.1% active. purified 12hLO, xylenol orange hydroperoxide absorbance. P18054. Potency, µM (titrated, usually from 108 µM), without a hit: top-dose activity change, negative = inhibition, most hits filed as inhibitors. AID 1671190; also: potency is read from the fitted curve at half-maximal effect
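Hydroperoxide product was detected by ferrous iron/xylenol orange as the 573 to 405 nm absorbance ratio. Arachidonic acid at 40 uM (final) was turned over for 30 min at room temperature by 150 nM human 12hLO, pH 7.0 Hepes buffer, after 15 min compound preincubation.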
IL1B secr inh = inflammasome signaling inhibition, IL-1 beta readout | activity change, % at 57.5 µM | THP-1 LPS/ATP IL-1B secretion, AlphaLISA, 16 h; stronger effect = lower value | 360,000 tested, 4.7% active; in the data active = activity change below about -50%; inconclusive = mostly about -30% to -49%
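THP-1 cells pretreated 1 hr with compounds (up to 57.5 uM final), then stimulated with LPS (250 ng/mL final) plus ATP (1.25 mM final); secreted IL-1B measured by AlphaLISA after 16 hr, decreased signal indicating inhibition.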
TDP1 cell CPT = growth inhibition of DT40 Tdp1-/-;hTDP1 cells with camptothecin (screen for TDP1 inhibitors); chicken DT40 Tdp1-/-;hTDP1 cells + 20 nM CPT, ATP luminescence, 48 h; 420,000 tested, 12% active; Potency, µM (titrated, usually from 46.2 µM), for the others: at the top dose activity change, negative = growth inhibition, hits mostly inhibitors; also: potency is read from the fitted curve at half-maximal effect; nearly all actives have a fitted effect of over 55% in size
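Chicken DT40 Tdp1-/- cells stably complemented with human TDP1 were seeded at 400 cells/well in medium containing 20 nM camptothecin, exposed to pin-transferred compounds, and grown at 37 °C for at least 48 hr. Viability was read as ATP luminescence.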
* hit, by the source's call; ? = inconclusive; · = no result shown. Shown is part of a subset that was picked to be rich in hits. Unless noted, calls follow the shape of the dose curve; as a rule, active = well fitted curve in the direction sought with a large enough effect; inconclusive = small, poorly fitted or top-dose-only effect, or another doubt; inactive = no such curve, though single readings can be large; an effect the other way counts as inactive or inconclusive. Unless noted, % is scaled to controls: 0 for no effect and ±100 for the full control effect.

SMILES | TDP1 cell noCPT | HT1080-NT tox | HT1080 IDH1KD tx | 12-LOX inh | IL1B secr inh | TDP1 cell CPT
Cc1ccc(S(=O)(=O)CC(=O)c2ccc(Cl)cc2)cc1C | · | · | · | 1.4% | · | ·
COC1C(=O)N(C2CCN(C(=O)c3cnn(C)c3)CC2)C12CCOCC2 (stereo not drawn) | · | · | · | 23.9% | · | ·
COc1ccc(C)cc1NC(=O)C1CCCN(S(=O)(=O)c2ccc3[nH]c(=O)ccc3c2)C1 (stereo not drawn) | ? | 1.0% | -6.4% | -4.7% | 27.2 | ?
Cc1cc(N/N=C/c2ccccc2)nc(N2CCOCC2)n1 | -5.2% | 0.2% | -18.6% | 1.5% | -23.3 | 1.0%
COCCCn1cnn2c(=O)c3ccccc3nc2c1=O | · | · | · | 1.8% | · | ·
CCC(=O)N1Cc2ccccc2CC2(CCN(CCc3ccc(C)cc3)CC2)C1 | · | · | · | 35.5µM* | · | ·
FC(F)(F)c1ccccc1-c1nc(-c2ccncc2)no1 | -23.4% | 0.1% | -4.7% | 20.0% | -0.3 | -9.9%
Cc1cccc(N2CCN(C(=O)C3CCC(=O)N(C4CC4)C3)CC2)c1C (stereo not drawn) | ? | 12.7% | 4.2% | -0.4% | 34.4 | 16.4µM*
COc1ccc(C(=O)c2c(-c3ccc(OC)cc3)oc3ccc(-c4cc(OC)c(OC)c(OC)c4)cc23)cc1 | 9.2µM* | 8.5% | 3.8% | ? | -11.5 | 7.31µM*
CC1(C)NC(=O)N(CCC(=O)Nc2ccc(C(C)(C)C)cc2)C1=O | -37.6% | -2.2% | -1.9% | 5.0% | 24.6 | 9.0%
CN(C)CCCCCCNc1cc(N2CCN(C)CC2)ncn1 | 0.1% | · | · | · | · | -8.9%
COc1ccc(OC)c(CN2CCC3(CCCNC3)C2)c1 (stereo not drawn) | · | · | · | 39.2% | · | ·
Cc1cccc(CC(C)NC(=O)c2coc(COc3ccc4c(c3)OCO4)n2)n1 (stereo not drawn) | · | · | · | -12.6% | · | ·
CC(=O)NC1CCN(Cc2cn(-c3ccccc3F)nc2-c2cc(C)sc2C)C1 (stereo not drawn) | · | · | · | 87.3% | · | ·
CC(Sc1nc(Nc2ccccc2)c2ccccc2n1)C(=O)N1CCCC1 (stereo not drawn) | · | · | · | 2.7% | · | ·
